Shown are actives, neighbours in structure and some others; about 3.5% of the full set was active somewhere.
GDH-TPI inh: counter-screen for M. tuberculosis FBA inhibitors: GDH-TPI coupled enzymes; GDH-TPI coupled enzyme counterscreen, NADH absorbance; inhibition, % at 4.8 µM; actives 1.2% (n = 360,000); in the data active means inhibition above about 30%;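 further: 0% = DMSO wells and 100% = wells lacking the enzyme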
FadD28 binding: M. tuberculosis FadD28 bisubstrate binding inhibition; inhibition, % at 12.5 µM; FadD28 bisubstrate probe binding, fluorescence polarization; actives 0.22% (n = 360,000); in the data active means inhibition above about 8.5%, passing the limit was not always enough; inconclusive means no clear call, values can overlap the other calls
Mtb hypoxia rep: Mtb hypoxia fluorescent reporter inhibition; M. tuberculosis hypoxia-regulated fluorescent reporter, fluorescence; fluorescence inhibition, % (test concentration not listed); actives 0.1% (n = 300,000); AID 1159583; in the data active means fluorescence inhibition mostly above about 23%, no sharp cut-off; inactive means mostly below about 17%
UGM FP inh: inhibitors of M. tuberculosis UDP-galactopyranose mutase | P9WIQ1 | purified UGM, fluorescence polarization probe displacement | inhibition, % at 10 µM | actives 0.06% (n = 320,000) | AID 504406; in the data active means inhibition above about 10%, passing the limit was not always enough; inconclusive means no clear call, values can overlap the other calls
Target sequence (P9WIQ1 whole entry, looked up): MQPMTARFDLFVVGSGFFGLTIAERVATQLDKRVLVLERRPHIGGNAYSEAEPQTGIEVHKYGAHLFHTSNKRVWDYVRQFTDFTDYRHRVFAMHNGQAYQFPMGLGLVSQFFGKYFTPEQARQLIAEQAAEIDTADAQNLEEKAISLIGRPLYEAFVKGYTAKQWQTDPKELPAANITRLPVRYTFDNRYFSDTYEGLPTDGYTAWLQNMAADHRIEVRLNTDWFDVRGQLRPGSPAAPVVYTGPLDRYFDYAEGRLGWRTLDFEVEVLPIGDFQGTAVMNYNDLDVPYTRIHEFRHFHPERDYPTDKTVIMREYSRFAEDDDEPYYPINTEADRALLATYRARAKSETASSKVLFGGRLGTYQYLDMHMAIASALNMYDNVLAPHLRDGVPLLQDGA
FBA Mtb inh: inhibitors of M. tuberculosis fructose-bisphosphate aldolase. P9WQA3. purified M. tuberculosis FBA, fluorescence read-out. inhibition, % at 1 µM. actives 2.3% (n = 360,000). AID 588726; in the data active means inhibition above about 27%;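 further: 0% = vehicle and 100% = reference inhibitor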
Rv3671c protease: Rv3671c (M. tuberculosis) protease inhibition | P9WHR9 | inhibition, % at 5.96 µM | actives 0.048% (n = 320,000) | AID 2606; in the data active means inhibition above about 38%;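 further: extracellular domain of Rv3671c used as enzyme; 0% = enzyme with DMSO and 100% = no enzyme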
* hit, by the source's call; ? = inconclusive; nt = not tested or not shown; + = active, no number.

SMILES	GDH-TPI inh	FadD28 binding	Mtb hypoxia rep	UGM FP inh	FBA Mtb inh	Rv3671c protease
CN1/C(=C/C(=O)C2CCC2)Sc2ccccc21	68*	0	21	2	2	-11
O=c1[nH]c2ccc(NC(=NS(=O)(=O)c3ccccc3)c3ccccc3)cc2[nH]1	nt	nt	8	nt	nt	nt
Cc1ccc(-c2nn(CCC#N)cc2C=C(C#N)C#N)cc1	33*	-1	15	0	-1	0
ON=Cc1ccc2cccc(OCc3ccccc3)c2n1	nt	nt	10	nt	nt	nt
O=C(NN=Cc1cn(-c2ccccc2)nc1-c1cccnc1)c1cccnc1	nt	nt	4	nt	nt	nt
Oc1ccc(C=NNC(=S)Nc2cccnc2)c(O)c1	nt	nt	20	nt	nt	nt
CCOc1ccc(-n2c(C)cc(/C=N/Nc3nc(C)cc(=O)[nH]3)c2C)cc1	36*	-3	nt	2	3	6
O=C(Cn1c(=O)cnc2ccccc21)Nc1cccc(S(=O)(=O)N2CCOCC2)c1	10	-1	28*	2	4	0
Cc1[nH]c(=O)[nH]c(=O)c1C=NNC(=O)CCCCCNC(=O)OC(C)(C)C	nt	nt	8	nt	nt	nt
Cc1cc(=O)oc2cc(NC(=O)C3CCCC3)ccc12	13	-2	0	0	155*	4
Cc1ccc(-c2cn3cccnc3n2)cc1NC(=O)c1c(-c2ccccc2Cl)noc1C	16	-8	-13	-1	+	-3
COc1cccc(-c2c(-c3cc(OC)cc(OC)c3)n(C)c3ccc(-c4ccc(OC)nc4)cc23)c1	3	-3	-5	3	1	1
COc1ccc(C(=O)NN=Cc2c(CO)cnc(C)c2O)cc1	nt	nt	5	nt	nt	nt
CC(=O)Nc1ccc2ccc3cccc4ccc1c2c34	34*	-3	nt	1	18	-1
CC(=O)C(C)Oc1ccc2c3c(c(=O)oc2c1)CCCCC3 (configuration not stated)	12	-3	8	0	176*	4
Cc1ccc(C(=O)NCc2ccc3c(c2)OCO3)c(C)c1	4	-1	18	-1	153*	0
COc1cccc(NS(=O)(=O)c2ccc3c(c2)C2C=CCC2C(c2ccc(C(=O)O)cc2)N3)c1 (configuration not stated)	8	22*	10	3	-3	20
COC(=O)C1=C(c2ccc(F)cc2F)CC2CCC1N2C(=O)NCCOc1ccccc1Cl (configuration not stated)	nt	nt	-4	nt	nt	nt
Nc1nonc1-n1nnc(C(=O)N/N=C/c2cccs2)c1-c1ccc2c(c1)OCO2	39*	-1	nt	-2	2	-9
O=C(CSC1=NNC(c2ccccn2)S1)Nc1ccc(C(F)(F)F)cc1 (configuration not stated)	32*	0	-18	0	-2	2
Oc1c(Br)cc(Br)c(/C=N/n2c(-c3ccccc3)n[nH]c2=S)c1Br	23	25*	nt	6	2	-4
Cc1cc(N2CCOCC2)nc2ccc(NC(=O)C3CCCCC3)cc12	2	-3	nt	nt	13	nt
CCCNC(=O)c1c(C)cc(=O)oc1C	47*	0	6	-2	1	1
COc1ccc2cc3cc(C(=O)NCCN4CCN(c5ccccc5F)CC4)oc3nc2c1	34*	-6	nt	-2	+	-8
CCCc1nnc(NC(=O)C(=O)NCCN(C)C)s1	31*	1	nt	nt	2	nt
SMILES	GDH-TPI inh	FadD28 binding	Mtb hypoxia rep	UGM FP inh	FBA Mtb inh	Rv3671c protease
COc1ccc(/C=N/NC(=O)C(=O)Nc2ccccn2)cc1OC	43*	-2	nt	-2	-2	1
COc1cc2c(cc1OC)-c1cc(Nc3cccc(F)c3)nc(=O)n1CC2	34*	nt	3	nt	-2	nt
C/C(C=NNc1nc(N2CCOCC2)nc(N2CCOCC2)n1)=C/c1ccccc1	nt	nt	-5	nt	nt	nt
Cc1ccc(C(=O)NC(=S)Nc2ccc(-c3ccc(CO)o3)cc2)cc1	10	-3	12	0	1	-26
CC(C)C[C@H](NC(=O)CCCn1nnc2ccccc2c1=O)C(=O)O	59*	0	12	1	-1	1
COc1ccc2[nH]c(=O)c(CN(C(=O)c3ccccn3)C3CCCCC3)cc2c1	12	-1	nt	5	11	-9
CN1/C(=C/C=N/n2cnnc2)C(C)(C)c2ccccc21	45*	-4	nt	-2	3	-12
Cc1onc(-c2ccccc2)c1C(=O)NN=Cc1cc(Br)c(Br)o1	nt	nt	-2	nt	nt	nt
COC(CNC(=O)c1ccc2c3c(onc13)-c1ccccc1C2=O)OC	-1	0	3	27*	-1	-44
CCOC(=O)C=c1sc2n(c1=O)CCN=2	nt	nt	5	nt	nt	nt
COc1ccc(NS(=O)(=O)c2ccc(S(=O)(=O)N3CCCC3)cc2)cc1	2	-2	nt	0	4	-5
Nc1cc(=O)[nH]c(SCC(=O)Nc2nc3ccc([N+](=O)[O-])cc3s2)n1	nt	nt	3	0	nt	2
COc1cc(/C=C2\S/C(=N/S(=O)(=O)Cc3ccccc3)NC2=O)c([N+](=O)[O-])cc1OC	33*	3	-1	-3	-4	-1
CCN(CC)CCCNC(=O)c1cc(Sc2nnc(C)s2)nc2ccccc12	6	-4	5	25*	2	-3
CCOC(=O)C(C#N)=NNc1ccc(S(=O)(=O)Nc2nc(C)cc(C)n2)cc1	nt	nt	18	nt	nt	nt
COc1ccc(/C=N/N=C2/NC(=O)CC(C(=O)O)S2)cc1 (configuration not stated)	55*	-2	nt	0	-3	-2
C=CCC(Cc1ccc(F)cc1)C(=O)OCC1CCCN1C(=O)C(CC=C)CC(=O)NC(CO)Cc1ccccc1 (configuration not stated)	nt	nt	6	nt	nt	nt
Cc1c(C(=O)N2CCC3(CC2)OCCO3)sc2ncnc(N(C)c3ccccc3)c12	20	0	nt	0	1	5
COc1cc(/C=N/NC(=O)c2ccc3c(c2)OCCO3)c(Br)c(Br)c1O	37*	2	nt	-1	-1	-1
Cc1cc(C)nc(SCc2ccc(C(=O)NN=Cc3ccncc3)cc2)n1	nt	nt	-3	nt	nt	nt
Cc1ccsc1C=NNC(=O)c1nnn(-c2nonc2N)c1-c1ccc2c(c1)OCO2	nt	nt	-1	nt	nt	nt
CCN(CC)c1ccc(/C=N/NC(=O)c2cc3ccccc3[nH]2)cc1	32*	2	nt	-1	10	8
O=C1c2ccccc2NC2(CCCC2)N1O	14	-2	nt	-5	1	2
